According to PubChem BioAssay AID2284385 (EPA ToxCast):
Where “and” joins values, the source holds several entries; their conditions need not be identical. Equal entries are not always repeated. Calls of active or inactive are those of the source. The calls were made as follows: active = hit-call score of the fitted dose curve at least 0.9, where 1 is the maximum; inactive = score below 0.9.

molecular target: human Peroxisome proliferator-activated Receptor alpha (PPARa), PPARA (gene 5465) (UniProt Q07869); assay: ERF_TW_NR_COA_hPPARA: Eurofins (ERF) Nuclear Receptor (NR) Functional Coactivator Assay for human Peroxisome proliferator-activated Receptor alpha (PPARa) Agonism & Antagonism, conducted at Taiwan lab site
Description: ERF_TW_NR_COA_hPPARA is a biochemical, single-readout assay that uses extracted gene-proteins in a cell-free assay. Measurements were taken 3 hours after chemical dosing in a 96-well plate. See PPARalpha Human NHR Functional Agonist Coactivator Assay, Panlabs.ERF_TW_NR_COA_hPPARA is an assay component calculated from the ERF_TW_NR_COA_hPPARA assay. It is designed to measure FRET using a type of binding reporter as detected by fluorescence intensity of GW7647 with fluorimetry technology.Data from the assay component ERF_TW_NR_COA_hPPARA was analyzed at the assay endpoint, ERF_TW_NR_COA_hPPARA, in the positive analysis fitting direction relative to DMSO as the negative control and baseline of activity. Using a type of binding reporter, gain-of-signal activity can be used to understand changes in binding as they relate to gene PPARA. To generalize the intended target to other relatable targets, this assay endpoint is annotated to the nuclear receptor intended target family, where the subfamily is non-steroidal.
Human recombinant peroxisome proliferators-activated receptor alpha (PPARA, PPARa, PPAR-alpha) hPPAR, NR1C1) receptors expressed in insect are used. Test compound and/or vehicle is incubated with the 2.5 nM receptors and binding buffer in modified kit buffer pH 7.4 for 3 hours at RT. Determination of the amount of complex formed is read microplate reader (excitation:337 nm, emission: 520/490 nm). Test compound-induced increase fluorescence by 50 percent or more (>/=50%) relative to the 1 uM GW7647 response indicates possible PPARa receptor agonist activity. Test compound-induced inhibition of 20 nM GW7647-induced fluorescence response by 50 percent or more (>/=50%) indicates receptor antagonist activity.

Chain of human Peroxisome proliferator-activated Receptor alpha (PPARa), PPARA (gene 5465) (Q07869 whole entry, looked up): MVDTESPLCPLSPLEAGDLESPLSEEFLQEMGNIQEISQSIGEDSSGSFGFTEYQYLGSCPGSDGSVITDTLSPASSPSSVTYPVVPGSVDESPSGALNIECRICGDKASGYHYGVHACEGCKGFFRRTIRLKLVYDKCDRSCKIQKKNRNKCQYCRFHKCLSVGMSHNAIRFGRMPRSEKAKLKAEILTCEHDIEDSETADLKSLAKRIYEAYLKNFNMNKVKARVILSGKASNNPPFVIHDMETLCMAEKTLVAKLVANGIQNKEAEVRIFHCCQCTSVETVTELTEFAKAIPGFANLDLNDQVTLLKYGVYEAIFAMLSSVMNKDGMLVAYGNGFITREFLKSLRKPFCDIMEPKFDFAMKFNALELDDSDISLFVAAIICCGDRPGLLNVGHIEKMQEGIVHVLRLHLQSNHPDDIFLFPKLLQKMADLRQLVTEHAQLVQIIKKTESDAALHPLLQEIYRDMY

Q: `O=C(O)C(F)(F)C(F)(F)C(F)(F)C(F)(F)C(F)(F)C(F)(F)F` was tested. Which AC50 did it give?
A: 50 µM (active)

Q: With `O=S(=O)(O)C(F)(F)C(F)(F)C(F)(F)C(F)(F)C(F)(F)C(F)(F)C(F)(F)C(F)(F)F` as the compound, how does the outcome read?
A: inactive

Q: How did the AC50 turn out when `O=C(O)C(F)(F)C(F)(F)C(F)(F)C(F)(F)C(F)(F)C(F)(F)C(F)(F)F` was run?
A: 11.5 µM (active) and 17.1 µM (active)

Q: How did the outcome turn out when `O=S(=O)(O)C(F)(F)C(F)(F)C(F)(F)C(F)(F)C(F)(F)C(F)(F)F` was run?
A: inactive

Q: For `O=C(O)C(F)(F)OC(F)(F)C(F)(F)OC(F)(F)F`, which AC50 is on record?
A: 19.3 µM (active)
